Hits are enriched below; roughly 3.4% of the tested compounds scored in any of these assays.
TROY signal inh: inhibitors of TROY-driven NF-kB signaling, primary screen, Q293 LMP1-TROYcd cells, NF-kB luciferase, uHTS; Q293 LMP1-TROYcd NF-kB luciferase reporter, 4 h; inhibition, % at 10 µM; hit rate 0.98% among 360,000; AID 1347056, 2019;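 active means compounds whose plate-normalised and pattern-corrected inhibition of the luciferase reporter signal at the single screening dose is 50% or more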
HIF-2a block: HIF-2a reporter inhibitors, primary screen, luminescence, 786-0 RCC cells | 786-0 RCC cells HIF-2a reporter, luciferase luminescence, overnight | inhibition, % at 18.8 µM | hit rate 0.72% among 360,000 | AID 624352, 2012;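 active means inhibition of the luminescence signal of 40% or more relative to plate controls, in a single-dose primary screen at 18.75 µM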
EBV LMP1 NFkB: EBV LMP1-driven NF-kappaB luciferase reporter inhibitors, primary screen, cell-based, luminescence, single point; LMP1-induced NF-kappaB luciferase reporter cells; hit rate 0.69% among 350,000; inhibition, % at 12.5 µM; in the data active means inhibition above about 41%; inconclusive means no clear call, values can overlap the other calls
Shn3 3UTR inh: reduction of Shn3 3'UTR firefly luciferase signal, primary screen, Schnurri-3 inhibitor project, cell-based, Clone20 osteoblasts, set 2; Clone20 osteoblast Shn3 3'UTR firefly luciferase, 24 h; inhibition, % at 12.5 µM; hit rate 0.52% among 360,000;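 active means mean inhibition of at least 75% with every replicate also reaching 75%; inconclusive means mean inhibition at least 75% but some replicate below; inactive means mean inhibition below 75%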
TWEAK Fn14 block: inhibitors of TWEAK-Fn14 signaling, primary screen, luciferase reporter cells, uHTS. TWEAK-stimulated Fn14 reporter cells, luciferase luminescence, 8 h. inhibition, % at 10 µM. hit rate 2% among 360,000. AID 1159606, 2016; in the data active means inhibition above about 50%
TRPM1 prom inh: inhibitors of MITF-dependent TRPM1 promoter reporter, primary screen, cell-based, SK-MEL-5, single point, luciferase | SK-MEL-5 TRPM1 promoter luciferase, 24 h | hit rate 0.83% among 330,000 | inhibition, % at 12.5 µM;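 active means mean inhibition across replicates of 60% or more, whatever share of single replicates reaches that level; inconclusive means some that reach 60%, reason not given; inactive means mean inhibition across replicates below 60%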
Each line names hits and unclear results; the compound was inactive in the other large screens.

CCc1ccc(OCC(=O)NC(=S)Nc2ccc(C(=O)O)cc2)cc1	none
COc1ccc(N(C(C)C(=O)Nc2cccnc2)S(C)(=O)=O)cc1 (centres undefined)	none
COc1cc(C(=O)NC(=S)Nc2ccc(Cc3ccncc3)cc2)cc(OC)c1OC	none (no result: TRPM1 prom inh)
N#Cc1ccc(-c2csc(NNC(=O)c3ccc(Br)cc3)n2)cc1	EBV LMP1 NFkB 55
O=C(c1ccccc1Cl)N1N=C(c2ccc(Br)cc2)CC1c1nc2ccccc2[nH]1 (centres undefined)	TROY signal inh 61
COc1ccccc1CNc1nc(Nc2cccc(-c3cnco3)c2)c2sccc2n1	TROY signal inh 75.1, TWEAK Fn14 block 97.8 (no result: EBV LMP1 NFkB, TRPM1 prom inh)
Clc1ccc(-c2nnc(-c3ccccc3)o2)cn1	none
COc1ccc(Br)cc1/C(C)=N/NC1=NCCN1	none
COCCN(C(=O)COC(=O)C1CCC(C(C)(C)C)CC1)c1c(N)n(Cc2ccccc2)c(=O)[nH]c1=O (centres undefined)	Shn3 3UTR inh 88
c1ccc(-c2cn3c(n2)-c2ccccc2C3)cc1	TWEAK Fn14 block 72.1
COC(=O)c1ccc(N(CC(=O)NC2CCCC2)C(=O)c2ccc(C)s2)cc1	none
CN(C)N1C(N)=C(C#N)C(c2ccc3c(c2)OCO3)C2=C1CCCC2=O (centres undefined)	none
Oc1ccc(CN2CCN(Cc3ccccc3)CC2)c2cccnc12	none
C#Cc1ccc([C@@H]2C=C(C(=O)N3CCN(Cc4ccccc4)CC3)O[C@H](OCCCCO)C2)cc1	Shn3 3UTR inh 92.6
N#Cc1cc(-c2ccccc2)nc(Oc2ccc(Cl)cc2)n1	TWEAK Fn14 block 50
COc1ccccc1C(=O)NC(=S)Nc1ccc(Cc2ccncc2)cc1	TROY signal inh 61.8
Fc1ccc(NC(=S)Nc2cccc3ccccc23)cc1	none
CCc1ccc(/C=C2\SC(=S)N(CCCC(=O)NCCCN3CCOCC3)C2=O)cc1	HIF-2a block 83 (no result: TRPM1 prom inh)
CCCCN(CC)S(=O)(=O)c1ccc(C(=O)N(CCCN(C)C)c2nc3cc(C)cc(C)c3s2)cc1	TRPM1 prom inh 79
O=C(N/N=C/c1ccc([N+](=O)[O-])o1)c1cc2ccccc2o1	TRPM1 prom inh 98
c1ccc(Cn2ncc3c(N4CCN(c5ccccc5)CC4)ncnc32)cc1	TROY signal inh 72.2, TWEAK Fn14 block 64.0 (no result: EBV LMP1 NFkB, TRPM1 prom inh)
COc1ccc(OC)c(NC(=O)C(=O)NCCC2=CCCCC2)c1	TWEAK Fn14 block 78
Cc1ccc(C(=O)Nc2nc(-c3ccc4c(c3)OCCO4)cs2)o1	none (no result: TRPM1 prom inh)
CC(C)c1nnc(NC(=O)c2ccc(N3C(=O)CCC3=O)cc2)s1	EBV LMP1 NFkB 85.5
Cc1ccc2nc(C3CCCCC3)[nH]c2c1	none
O=C(C1CCCN(c2ncnc3c2nc2n3CCCCC2)C1)N1CCN(c2ccc(Cl)cc2)CC1 (centres undefined)	none
O=C(Nc1ccc2c(c1)OCO2)c1cc(C2CCCCN2S(=O)(=O)Cc2ccccc2)on1 (centres undefined)	TROY signal inh 63.6 (no result: EBV LMP1 NFkB, TRPM1 prom inh)
CCCCCCc1cc2cc(S(=O)(=O)c3ccc(F)c(Cl)c3)c(=O)oc2cc1O	TROY signal inh 58.1, TWEAK Fn14 block 53.8
CCNC(=O)c1cc2c(c(-c3cccc(-c4cc5ccccc5o4)c3)n1)[C@H](CCO)N(C(=O)NC(C)C)C2	TWEAK Fn14 block 53 (no result: EBV LMP1 NFkB, Shn3 3UTR inh, TRPM1 prom inh)
Cc1ccccc1NC(=O)C(Cl)=C(Cl)Cl	EBV LMP1 NFkB 90
O=C(Nc1ccc(N2CCN(C(=O)c3ccccc3F)CC2)cc1)c1cncc(Br)c1	TROY signal inh 64.1, TWEAK Fn14 block 63.8
Cc1onc(-c2ccccc2Cl)c1C(=O)Nc1ncn[nH]1	none
O=C(CC(O)c1ccncc1)c1ccccc1O (centres undefined)	none
COc1ccc(-c2c[n+]3c(n2-c2ccc(C)cc2)CCCCC3)cc1	none (no result: Shn3 3UTR inh)
O=C1CN(C(=O)COC(=O)c2cc(Cl)ccc2[N+](=O)[O-])c2ccccc2N1	none (no result: TRPM1 prom inh)
CC12CCC(=O)N1C(C(=O)N1CCN(S(=O)(=O)c3ccc(F)c(F)c3)CC1)CS2 (centres undefined)	none
CCCCN(C=O)c1c(CC)nc2ccc(C(=O)Nc3cc(-c4ccccc4)ccc3OC)cn12	none (no result: EBV LMP1 NFkB, TRPM1 prom inh)
O=C(c1ccco1)N1CCN(C2=NS(=O)(=O)c3ccccc32)CC1	TWEAK Fn14 block 85.7 (no result: TROY signal inh)
CN(C)c1ccc(/C=C/c2ccc3ccccc3n2)cc1	TROY signal inh 76, HIF-2a block 76, EBV LMP1 NFkB 76, Shn3 3UTR inh 88, TWEAK Fn14 block 99, TRPM1 prom inh 72
Nc1ccc(OC(=O)Nc2ccc(O)cc2)cc1	HIF-2a block 77, TWEAK Fn14 block 66
COc1cc(CNc2ncnc3c2ncn3[C@H]2CN(Cc3ccc4c(c3)OCO4)C[C@@H](CO)O2)cc(OC)c1OC	none (no result: EBV LMP1 NFkB, TRPM1 prom inh)
COC(=O)c1ccc(OC(=O)CS(=O)c2ccccc2[N+](=O)[O-])cc1 (centres undefined)	none
COc1ccc(NS(=O)(=O)c2ccc(OC)c(N(C)S(=O)(=O)c3ccc(Cl)cc3)c2)cc1	Shn3 3UTR inh 87.3
Cc1cc(N2CCCC2=O)cc(C)c1S(=O)(=O)Nc1c(C)nn(C)c1C	EBV LMP1 NFkB 49.2
COc1cccc(C(=O)NCCC2=CCCCC2)c1	TWEAK Fn14 block 51
CCOc1ccc(/C=C/C(=O)Nc2ccc(C(N)=O)cc2)cc1OC	none
O=C(Nc1nnc(-c2ccc3c(c2)CCCC3)o1)c1c(F)cccc1F	TWEAK Fn14 block 53
c1ccc(-n2ncc3c(NCCCN4CCOCC4)ncnc32)cc1	none
O=C(c1ccco1)N1CCN(C(=O)c2ccccc2OCc2ccccc2)CC1	none
COc1ccc(C(c2c(NC(=O)c3ccco3)sc(C)c2C)N2CCOCC2)cc1 (centres undefined)	TROY signal inh 51.5, TWEAK Fn14 block 82.6
C#CCOCCOCCOCCNc1nc(N2CCN(C(=O)CCCCCCCCCCNC(=O)[C@H](CCCCN)n3cc(C[C@@H](C)CC)nn3)CC2)nc(N2CCN(C(=O)CCCCCCCCCCNC(=O)[C@H](CCCN=C(N)N)n3cc(C[C@@H](C)CC)nn3)CC2)n1	HIF-2a block 41, TWEAK Fn14 block 60, TRPM1 prom inh 104
CCCCC(=O)N(C)c1c(C)nc2ccc(C(=O)N3CCN(C(=O)c4ccco4)CC3)cn12	none (no result: EBV LMP1 NFkB, TRPM1 prom inh)
C=CCOc1ccc(C[C@H](N)C(=O)NC[C@H]2O[C@@H](n3cnc4c(N)ncnc43)[C@H](O)[C@@H]2O)cc1	none
CCc1cc2ccc(C)cc2nc1SCC(=O)Nc1c[nH]c(=O)[nH]c1=O	none
Cc1cccc(-c2cc(NC=O)c3ncc(-c4cccc(C(=O)N(C)C)c4)n3c2)c1	none (no result: EBV LMP1 NFkB, TRPM1 prom inh)
O=C(/C=C/c1ccc([N+](=O)[O-])cc1)Nc1ncc([N+](=O)[O-])s1	TWEAK Fn14 block 66
CC1CCCC(NC(=O)CCNC(=O)c2ccc(Cl)cc2)C1C (centres undefined)	none
COc1c(C(=O)Nc2ccc(Cc3ccncc3)cc2)ccc2ccccc12	TROY signal inh 56.8
Cc1cnc(NC(=O)COc2ccccc2Cl)s1	TROY signal inh 59, EBV LMP1 NFkB 66, TWEAK Fn14 block 96
CCN(C(=O)COC(=O)CCCOc1ccccc1)c1c(N)n(Cc2ccccc2)c(=O)[nH]c1=O	none
Cc1occc(=O)c1OC(=O)Nc1ccc(Cl)c(Cl)c1	TWEAK Fn14 block 59.0

High-throughput results: PubChem BioAssay, several laboratories
